Out of some 110,000 compounds screened, about 40 (0.04%) were called active. About 22% were inconclusive and are not listed. Calls come from the whole dose curve; as a rule, active = well fitted curve in the direction sought with a large enough effect in the signal ratio (not every such curve was filed as active); inconclusive = small, poorly fitted or top-dose-only effect, or a change in a side signal; inactive = flat fitted curve, though single readings scatter; the % refers to the signal ratio. This excerpt belongs to a sample that is enriched for actives.
test: IkB Signaling; conditions: ABC-DLBCL IkBa-CBG/CBR dual luciferase ratio, 4 h; series mostly up to 57.1 µM
From the text: NIH Molecular Libraries Screening Centers Network [MLSCN]
NIH Chemical Genomics Center [NCGC]
Nuclear factor kappa-B (NF-kappa-B) plays an important role in normal B cell development and survival. Diffuse large B cell lymphoma (DLBCL) is the most commonly observed type of non-Hodgkin's lymphoma. Gene expression analysis has identified an activated B cell-like subtype of DLBCL (ABC-DLBCL) which expresses known NF-kappa-B target genes. […] However, targets upstream of IKK have been largely unexplored and so nodes upstream of IKK in the NF-kappa-B pathway remain untested due to the lack of chemical probes.
A cell-sensor assay for I-kappa-B-alpha stabilization was developed with NIH investigator Dr. R. Eric Davis in Dr. Louis M. Staudt's laboratory. The assay uses green (CBG68) and red (CBR) emitting beetle luciferases [Chroma-Glo(TM) developed by Promega Corp.] where the green luciferase is fused to I-kappa-B-alpha and the red luciferase is present in its native state. Both luciferase genes are stably present in the OCI-Ly3 human ABC DLBCL cell line, but their expression is under the control of tetracycline-inducible promoters. Following the addition of doxycycline to induce expression of the luciferases, the green luminescence in control cultures rises only slowly because the CBG fusion partner I-kappa-B-alpha is targeted by IKK activity for rapid degradation. In contrast, green luminescence rises rapidly in the presence of proteasome inhibitors or IKK inhibitors. The rise in red luminescence of CBR is not affected by proteasome or IKK inhibitors, and serves as normalization for cell number and nonspecific effects. Compounds were screened as a concentration-titration series that ranged from 57 uM to 0.7 nM.
NCGC Assay Protocol Summary:
Cells were seeded in 1536-well plates at 5000 cells/3ul in IMDM medium containing 0.5% FBS, w/o phenol red, L-glutamine, 25 mM HEPES, 3 mg/ml sodium bicarbonate. After centrifugation for 1 min. at 1000 rpm, 23 nl of compounds or DMSO were delivered to each well using a pin tool. Then 1ul 80ng/ml doxycycline was dispensed into white solid 1536-well plates and the plates were incubated at 37C/5% C02 in a cell incubator for 4 hrs. Then 4 ul Chroma-Glo luminescent substrate mix (Promega) was added to each well. The plate was incubated at R.T. for 10-15 min. The plates were measured on a ViewLux plate reader for green luminescence (540/20 nm filter) and red luminescence (618/8 nm filter). The green and red luminescent signals were corrected for red and green luminescence filter overlap using previously determined filter calibration constants (determined using the procedure outlined in the Promega Technical Manual). The %Activity was determined from the ratio of corrected green/red luminescent values. Green luminescent and ratio %Activity was determined by normalizing to the difference in signal between basal cells (0% Activity) and cells incubated with 10 uM of the proteasome inhibitor MG-132 (100% Activity). Red luminescent %Activity was normalized to the difference between red luminesence in basal cells (0%Activity) and zero luminescence (-100% Activity).
Concentration-response curves were fitted to the signals arising from the green luminescence (I-kappa-B-alpha-luciferase fusion; IkB-luc) and the red luminescence (unfused luciferase; luc) as well as the calculated ratio. The concentration-effect curves were then classified based on curve quality (r2), response magnitude and degree of measured activity. Compounds were then categorized based on their concentration-response curves for all three datasets (Ikb-luc, luc and ratio).
Keywords: IKK, I-kappa-B, IkB, IkBa, cytotoxicity, luminescence, MLSMR, MLSCN, NIH Roadmap, qHTS, NCGC

Potency, inactive:
CCOc1ccc(OCC)c(Nc2nc3ccccc3n3nnnc23)c1, CCN1CCN(c2ncc3c(n2)CC(c2ccccc2O)CC3=O)CC1 (configuration not stated), Cc1ccc2oc(=O)c3cnn(CC(=O)NCc4ccccc4Cl)c3c2c1, COc1ccc(NC(=O)C2CCN(c3ccc(Sc4ccc(C)cc4)nn3)CC2)c(OC)c1, Cc1ccccc1-c1nc(CS(=O)(=O)CC(=O)NC(C)c2ccccc2)c(C)o1 (configuration not stated), O=c1cc(-c2ccccc2)n2c(SCc3ccccc3)nnc2[nH]1, CCc1nn(CC(=O)Nc2cc(C)cc(C)c2)c(=O)c2cc3sccc3n12, CCCCC(=O)OC1=CN(Cc2ccccc2)S(=O)(=O)c2ccccc21, CCOc1ccc(NC(=O)CCC(=O)N2CC(C)Oc3ccc(C)cc32)cc1 (configuration not stated), COc1ccc(CCNC(=O)Cn2c(=O)cc(C(F)(F)F)c3c(C)nn(C)c32)c(OC)c1, CCN(CC)c1ccc(NC(=O)Cn2nc3c(cc2=O)CCCC3)c(C)c1, COCC(C)NS(=O)(=O)c1ccc(N2CCCCS2(=O)=O)cc1 (configuration not stated), CCCSc1nc2sc3c(c2c(=O)n1-c1cccc(Br)c1)CC(C)(C)OC3, CCc1ccccc1NC(=O)c1ccc2nc(CCc3ccccc3)oc2c1, O=C(CS(=O)(=O)c1cccc2nsnc12)N1CCN(c2cccc(Cl)c2)CC1, COc1cccc(CNC(=O)C2CCC(CNS(=O)(=O)c3cccs3)CC2)c1 (configuration not stated), COc1ccc(S(=O)(=O)N2CCCCC2)cc1C(=O)NC1CCS(=O)(=O)C1 (configuration not stated), CCN(CC)CCNC(=O)CN1N=C(c2ccc(OC)cc2)CCC1=O, CCOC(=O)c1scc(-c2ccc(C)cc2)c1S(=O)(=O)Nc1cc(C)ccc1C, Cc1cccc(CSc2ccc(-c3cccs3)nn2)c1, CCCNC(=O)C(CC)n1nc(CC)n2c(cc3oc(C)cc32)c1=O (configuration not stated), Cc1cccc(Cn2c(=O)n(CCC(=O)NCCc3ccc(Cl)cc3)c(=O)c3sccc32)c1, Fc1ccc(-n2ncc3c(Nc4ccc(Oc5ccccc5)cc4)ncnc32)cc1, Cc1cc(C)cc(NC(=O)c2cnc3sc(N4CCCC4)nn3c2=O)c1, CCOc1ccccc1C(=O)NC1(C(F)(F)F)C(=O)Nc2c1c(=O)[nH]c(=O)n2-c1ccc(F)cc1 (configuration not stated), CCOc1ccccc1NC(=O)Cn1c(=O)n(Cc2ccco2)c(=O)c2sc3ccccc3c21, CCCNC(=O)CCn1nc(-c2ccccc2)c2ccccc2c1=O

Source: PubChem BioAssay AID445 (National Center for Advancing Translational Sciences (NCATS), 2006)
